Data on 78 compounds can be found in PubChem BioAssay AID1578 (Sanford-Burnham Center for Chemical Genomics, 2009).

The structures appear in SMILES notation. The campaign covered roughly 290,000 compounds. About 3,000 (1%) were called active. This is one part of a sample in which actives are shown more often than they occur. Unmarked numbers belong to inactive results. Cut-off read from the data, not from the text of the source: active = inhibition mostly above about 36% (no sharp cut-off); inactive = mostly below about 34%.

This assay in a line: inhibition of NOD1-driven NF-kB reporter – cell-based, luminescence, uHTS, primary screen (AID 1578).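 Note: HEK-293T reporter cells stimulated with the NOD1 agonist gamma-tri-DAP.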 To be noted: NOD1-driven NF-kB luciferase reporter cells, at 4 µM, hits give high values.
`Cc1cccc(-c2cc3c(nn2)-c2ccccc2C3=O)c1`: the inhibition is -99%.
In the case of `CC(C)CC(COCc1cccc(Cl)c1)N1CCN(C(=O)c2ccc(C(F)(F)F)cc2)CCC1=O` (stereo not drawn) it was -7.1%.
On to `O=C(NNc1ccnc2cc(Cl)ccc12)C1CCCCC1`, for which the inhibition is 47.5% (active).
In the case of `CC1=NC(C)(C)Cc2ccccc21` it was 1.3%; in that of `CCOC(=O)Cc1csc(NC(=O)CN2CCN(CC)CC2)n1`, -2.4%.
Take `CCC(C)(C)NC(=O)CN(C(=O)CNS(=O)(=O)c1ccc(F)cc1)c1ccc2c(c1)OCCO2`: the inhibition was -13%.
In the case of `Cc1cc(C(=O)COC(=O)c2ccccc2O)c(C)n1Cc1cccs1` it was 99.2% (active); in that of `O=C1NN(c2ccccc2)C(=O)/C1=C/c1ccc(-c2ccc(C(=O)O)cc2)o1`, -32%; in that of `O=C1N/C(=N\N=C\c2ccc3ncccc3c2)SC1Cc1ccc(SC(F)F)cc1` (stereo not drawn), -44%.
In the case of `CSc1ccc(C(=O)C2CCCN(C(=O)CN3CCOC3=O)C2)cc1` (stereo not drawn) it was -29.8%.
On to `O=C(c1ccccc1-c1nc(-c2ccccc2)no1)N1CCCC1`, for which the inhibition is -35%.
In the case of `COc1cc(C2C(C#N)=C(N)N(c3cccnc3)C3=C2C(=O)CC(C)(C)C3)ccc1O` (stereo not drawn) it was 9.6%; in that of `CCc1cccc2c(C(=O)COC(=O)c3ccc(O)cc3)c[nH]c12`, -17.9%.
In the case of `COc1ccc(/C=C/C(=O)c2ccc[nH]2)c(OC)c1OC` it was -21.2%; in that of `Cc1coc2cc3oc(=O)c4c(c3cc12)CCCC4`, -30.5%.
Next, `c1ccc(-c2noc(-c3ccncc3)n2)nc1`: -30.8%; `CC1Sc2ccc(S(=O)(=O)N3CCC(C(=O)Nc4cccc(Cl)c4)CC3)cc2NC1=O` (stereo not drawn): 7.5%.
For `CCc1cc2c3c(c1)C(C)CC(C)(C)N3C(=O)C2=O` (stereo not drawn), the inhibition is -3.6%.
Next, `Cc1ccc(C(=O)OC/C(O)=C(\C#N)c2nc3ccccc3[nH]2)cc1S(=O)(=O)N1CCOCC1`: 20.1%.
Next, `COc1ccc(-c2csc(NC(=S)NC(=O)c3ccc(S(=O)(=O)N(C)C)cc3)n2)cc1OC`: -1.9%; `COc1ccc(-n2ncc3c(N4CCC(C)CC4)ncnc32)cc1`: -5.4%; `COc1cccc(-c2cc(C(F)(F)F)nc(-n3cccn3)n2)c1`: -19.7%.
Next, `N=C1C(c2nc3ccccc3s2)=C(O)CN1NC(=O)c1ccccc1[N+](=O)[O-]`: -23%; `Cc1nnc(SCC(=O)NC2CC2)s1`: -18.8%; `Oc1ccc(C[C@@H]2CNC(=S)N2CCCCC2CCCCC2)cc1`: -30.3%.
On to `CN(Cc1ccccc1)c1nc(N)c([N+](=O)[O-])c(Nc2cccc(F)c2)n1`, for which the inhibition is -10.7%.
Take `CCOC(=O)c1ccc(NS(=O)C23CC4CC(CC(C4)C2)C3)cc1` (stereo not drawn): the inhibition was -39.1%.
Next, `Cc1noc(-c2ccc(Cl)cc2)c1C(=O)O/N=C(\N)c1ccc(C(C)(C)C)cc1`: 84% (active); `CCN(CC)S(=O)(=O)c1ccc(C(=O)NCCCn2ccnc2)cc1`: -65.6%.
In the case of `CCN1C(=O)C(O)(CC(=O)/C=C/C=C/c2ccccc2)c2ccccc21` (stereo not drawn) it was -4.8%; in that of `O=C(Nc1ccc(S(=O)(=O)Nc2ccccc2)cc1)c1ccc(CN2CCOCC2)cc1`, 76.1% (active).
In the case of `COC(=O)c1ccc2nc(NC(=O)C(C)(C)C)sc2c1` it was 35.8%; in that of `Fc1ccccc1/C=N/Nc1nc2ccccc2o1`, -1.1%.
For `CN1C(=O)S/C(=C/c2cccnc2)C1=O`, the inhibition was -3.3%.
In the case of `COc1ccccc1NC(=O)C(=O)N/N=C/c1cccs1` it was -36%; in that of `O=S(=O)(N/N=C\c1ccc2c(c1)OCO2)c1ccc(F)cc1`, -7.6%.
`CNC(=O)CCc1[nH]c2ccccc2c1Sc1ccccc1`: the inhibition is 2.6%.
Regarding `Cc1ccc2nc(NC(=O)c3ccccn3)sc2c1`, the inhibition was 109% (active).
Turning to `CCOC(=O)C(=Cc1ccc(-n2ccnc2)cc1)C(=O)OCC`, the inhibition is 45.8% (active).
In the case of `CCS(=O)(=O)c1ccc(OC)c(N=Nc2ccc(O)c3ncccc23)c1` it was 24.1%.
With `Fc1ccccc1C1c2[nH]c3ccccc3c2CCN1CCCn1cccn1` (stereo not drawn), the inhibition is 43.5%.
Take `Cc1ccc(C(=O)N(Cc2cccnc2)Cc2cc3cc(C)ccc3n3nnnc23)cc1`: the inhibition was 52% (active).
In the case of `CCNCc1cc(Cl)cc(OC)c1OC(C)C` it was 17.6%; in that of `O=C(Cc1ccc([N+](=O)[O-])cc1)N1CCN=C1SCc1ccccc1`, -5%; in that of `Cc1cc(C)c(C)c(S(=O)(=O)NCC(=O)NCC2CCCCC2)c1C`, -8.5%.
For the compound `Cc1ccc(-c2csc(Nc3ccc(C(=O)O)cc3)[n+]2Cc2ccccc2)cc1`, the inhibition is 17.8%.
In the case of `COC(=O)C1CCN(C(=O)C2CCC(=O)N(CCc3cccc(F)c3)C2)CC1` (stereo not drawn) it was -26.6%; in that of `O=C1OCCN1c1c(-c2ccccc2)c(-c2cccs2)nc2c(-c3ccccc3)cccc12`, 66% (active); in that of `O=C(Nc1ccccc1Cl)c1ccc2ccccc2c1`, -11.1%.
Next, `COc1ccc(C(=O)C(OC(=O)CNC(=O)c2ccco2)c2ccccc2)cc1` (stereo not drawn): -7.7%.
In the case of `COc1ccc(-c2cn3c4c(sc3n2)CCCC4)cc1` it was 1.4%; in that of `Cc1nc(N2CCN(c3ccccn3)CC2)c2c(C)c(C(=O)N3CCN(c4cccc(Cl)c4)CC3)sc2n1`, 18%; in that of `Cc1cc(=O)[nH]c(N/N=C/c2ccc(-c3ccc(F)cc3)o2)n1`, -56.3%.
For the compound `CCOc1ccc(C(=O)/C=C/c2ccc(OC)c(OC)c2)cc1`, the inhibition is 51.4%.
For `COc1ccc2ccccc2c1CNCc1ccc(C)cc1`, the inhibition was -32.1%.
Regarding `C=CCOc1ccccc1CN(C(=O)CCl)c1ccc2c(c1)OCO2`, the inhibition was 64.3% (active).
Next, `COc1ccc(Cc2nnc(NC(=O)C(C)(C)C)s2)cc1`: -7.8%.
In the case of `CCOC(=O)C1CCN(S(=O)(=O)c2ccc(C)c(C)c2)CC1` it was -13.2%; in that of `O=C1N/C(=N\c2ccccn2)SC1Cc1ccc(Cl)cc1` (stereo not drawn), 103% (active); in that of `c1csc(-c2csc3ncnc(NCCCN4CCOCC4)c23)c1`, 30.7%.
Next, `COc1cc(C=O)ccc1OC(=O)c1ccc(C(C)C)cc1`: -9.5%.
`O=C(Nc1ccc(Cl)cc1)Nc1ccccc1Sc1ncc([N+](=O)[O-])s1`: the inhibition was -6.5%.
Turning to `Cc1cccc(Cc2nnc(CCC(=O)N(C)Cc3ccncc3C)o2)c1`, the inhibition was -15.4%.
Next, `CCOc1ccccc1NC(=O)c1cc(C(=O)c2cc(Br)ccc2O)coc1=N`: 56.4% (active); `COc1ccc(/C(N)=N/OC(=O)CC2CCCCC2)cc1OC`: -10.9%.
Turning to `COc1cc(/C=C/C(=O)c2ccc3c(c2)OCO3)cc(Cl)c1O`, the inhibition is 13.2%.
In the case of `CCN1C(=O)S/C(=C/c2ccc(Sc3nc4ccccc4[nH]3)o2)C1=O` it was 38.6%; in that of `Cc1ccc(NC(=O)/C=C/c2cccc(C(F)(F)F)c2)cc1`, 15.4%.
With `O=C(O)c1ccc(NCc2cccnc2)c([N+](=O)[O-])c1`, the inhibition was -17.4%.
Consider `Cc1sc2nc(NCCO)[nH]c(=O)c2c1C`, for which the inhibition was -16%.
`c1ccc2oc(C3=NNC(=NC4CC4)SC3)cc2c1`: the inhibition is 86.6% (active).
For the compound `CCC1=C/C(=C/c2sc3ccccc3[n+]2CC)CC(C)(C)C1`, the inhibition is -7.6%.
In the case of `CCOC(=O)c1cc(C)n(-c2c(C)n(C)n(-c3ccccc3)c2=O)c1C` it was -12.8%.
In the case of `c1ccc(-c2ccc(-c3nc(-c4ccccn4)no3)cc2)cc1` it was 99.9% (active); in that of `O=C(O)CCCN1C(=O)/C(=C\c2ccco2)SC1=S`, -3.5%.
Next, `O=C(OCc1ccc(Cl)cc1)c1cccnc1Cl`: -33%; `CCN(CC)S(=O)(=O)c1ccc(Cl)c(NC(=O)COC(=O)c2ccc(O)cc2)c1`: 21.8%.
Take `COc1cccc(-n2c(Cn3nc(C(F)(F)F)cc3C)n[nH]c2=S)c1`: the inhibition was 2.3%.
